Assay outcomes: PubChem BioAssay, National Center for Advancing Translational Sciences (NCATS)
LmPK inh: inhibitors of Leishmania mexicana pyruvate kinase; purified LmPK, Kinase-Glo ATP luminescence, 1 h; Potency, µM (top dose mostly 57.5 µM), for the others: at the highest dose activity change, negative = inhibition, most hits filed as inhibitors; hit rate 0.37% among 290,000; AID 1721; also: potency is read from the fitted curve at half-maximal effect; % is scaled to controls: 0 for no effect and ±100 for the full control effect
Target sequence (Q27686 whole entry, looked up): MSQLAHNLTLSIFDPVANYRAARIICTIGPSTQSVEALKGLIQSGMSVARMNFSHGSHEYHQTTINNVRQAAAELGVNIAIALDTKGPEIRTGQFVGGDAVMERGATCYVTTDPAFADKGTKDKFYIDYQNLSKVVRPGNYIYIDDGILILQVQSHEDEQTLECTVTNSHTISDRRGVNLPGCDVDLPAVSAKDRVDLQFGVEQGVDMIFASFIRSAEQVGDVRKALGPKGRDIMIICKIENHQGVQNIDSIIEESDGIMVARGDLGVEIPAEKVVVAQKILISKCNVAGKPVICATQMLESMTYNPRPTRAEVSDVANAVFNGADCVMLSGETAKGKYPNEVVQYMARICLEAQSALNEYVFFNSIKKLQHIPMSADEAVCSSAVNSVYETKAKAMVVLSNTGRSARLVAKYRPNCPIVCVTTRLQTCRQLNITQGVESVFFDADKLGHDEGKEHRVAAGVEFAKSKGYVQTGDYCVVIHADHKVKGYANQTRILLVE
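In 50 mM imidazole pH 7.2 with 7 mM MgCl2, LmPK (0.1 nM) turned over PEP (0.5 mM) and ADP (0.1 mM) for 1 h at room temperature. Luciferase read-out of ATP.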
Shiga toxin inh: blocks Shiga toxin action in Vero cells; Vero cells, Shiga toxin protein synthesis inhibition reporter; inhibition, % at 38.7 µM; hit rate 9.2% among 290,000; in the data active = inhibition mostly above about 28%, no sharp cut-off; inactive = mostly below about 43%; also: 0% is about no effect
Pf growth 96h: P. falciparum growth inhibition at 96 hours; P. falciparum luciferase reporter growth, 96 h; Potency, µM (top dose mostly 28.7 µM), inactives show at the top dose activity change, negative = inhibition, hits mostly inhibitors; hit rate 6.9% among 320,000; AID 504834; also: potency is read from the fitted curve at half-maximal effect; % is scaled to controls: 0 for no effect and ±100 for the full control effect
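P. falciparum expressing integrated firefly luciferase grown in erythrocytes (2% hematocrit, 0.05% parasitemia final) with compounds for 96 hours at 37 C, 5% CO2. Growth inhibition read as loss of luminescence after adding luciferase detection reagent.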
Cycloheximide cs: counter-screen hit for Shiga toxin inhibitors, cycloheximide; cell reporter, cycloheximide protein synthesis inhibition counterscreen; max response, %; hit rate 12% among 300,000; AID 2314; in the data active = max response mostly above about 13%, no sharp cut-off; inactive = mostly below about 14%; also: read at 38.3 µM for the half of the compounds with a filed dose; 0% is about no effect
Pf growth 48h: P. falciparum growth inhibition at 48 hours (one generation). P. falciparum luciferase growth in erythrocytes, 48 h. Potency, µM (highest dose often 28.7 µM), for inactives: top-dose activity change, negative = inhibition, most hits filed as inhibitors. hit rate 5.9% among 310,000. AID 504832; also: potency is read from the fitted curve at half-maximal effect; % is scaled to controls: 0 for no effect and ±100 for the full control effect
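Parasite viability was followed by luminescence of a genomically integrated firefly luciferase. Cultures held 0.1% parasitemia at 2% hematocrit (final), incubated under 5% CO2 at 37 C.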
The depositor's hits bear a star; ? = inconclusive; nt = no result given; [ ] = dose if it differs, or a comment. Shown are actives, neighbours in structure and some others; about 22% of the full set was active somewhere. Unless noted, calls follow the shape of the dose curve; as a rule, active = well fitted inhibition curve with a large enough effect; inconclusive = small, poorly fitted or top-dose-only effect, or another doubt; inactive = no such curve, though single readings can be large or run the other way.

SMILES	LmPK inh	Shiga toxin inh	Pf growth 96h	Cycloheximide cs	Pf growth 48h
CCCc1cc(-c2ccc3c(c2)COc2c4ccccc4nn2-3)on1	nt	nt	224%	nt	148%
COC(=O)C1=C(c2ccc(OCc3ccccc3)cc2)C[C@@H]2CC[C@H]1N2C(=O)NCc1ccccc1	nt	nt	?	nt	7.4µM*
O=C(O)c1cccc(S(=O)(=O)Nc2cccc(S(=O)(=O)Nc3ccc(Br)cc3)c2)c1	nt	nt	1%	nt	2%
COCCCN(C(=S)Nc1ccc(C)cc1Cl)C(C)c1ccncc1 (centres undefined)	3%	9	?	10	20%
O=C(CSc1nnc(CNc2ccc(F)cc2)o1)N1c2ccccc2Sc2ccccc21	1%	-21	?	-2	?
O=C(c1ccco1)N1CCN(c2nc(C3CC3)nc3sc4c(c23)CCCC4)CC1	2%	66	-21%	-4	9.3µM*
COc1ccc(CCNC(=O)C(=O)NCC2OCCN2C(=O)c2ccc(Cl)cc2)cc1OC (centres undefined)	-9%	-17	?	1	?
Nc1cc(Cl)nc(N/N=C/c2ccccc2[N+](=O)[O-])n1	-18%	87*	6.6µM*	47*	130%
Cc1ccc(Cn2c(N3CCN(C)CC3)nc3c2c(=O)[nH]c(=O)n3C)cc1	3%	-12	12%	-2	-15%
COc1cccc(NS(=O)(=O)c2ccc3[nH]cc(C(=O)NC(C)c4ccccc4)c(=O)c3c2)c1 (centres undefined)	nt	5	nt	51	nt
Cc1ccc(NC(=O)Cn2nc(-c3ccco3)ccc2=O)cc1Cl	1%	8	?	-1	30%
COC(CNC(=O)C(=O)NCC1CCCN1S(=O)(=O)c1cccs1)OC (centres undefined)	nt	nt	2%	nt	-20%
CCc1cccc(NC(=O)CNC(=O)N2CC(=O)Nc3ccccc32)c1	1%	-2	31%	26*	25%
Nc1nccc(/C=C/c2ccc(Cl)cc2)n1	-24%	72*	106%	44*	241%
COc1ccc(-c2cc(C(=O)Nc3cc(Cl)ccc3O)no2)cc1	-1%	70*	?	38*	?
CC(C(=O)N1CCCC1)N(C)CC(=O)Nc1cccc(F)c1 (centres undefined)	nt	nt	?	nt	8%
COc1ccccc1-c1nnc(SCc2nc3ccccc3s2)n1C	-9%	26	20%	16	-2%
O=c1[nH]n2c(=O)c3c([nH]c2c1N=Nc1cccc(C(F)(F)F)c1)CCCC3	-4%	10	?	-1	13µM*
NC(=O)c1ccc(SCC(=O)OCC(=O)N2CCN(C(=O)c3ccco3)CC2)c([N+](=O)[O-])c1	nt	nt	2%	nt	2%
COc1ccc(-c2[nH]ncc2CN2CCC(c3ccncc3)CC2)cc1F	0%	-15	-7%	-2	2%
CCN(CC)CCN1C(=O)c2oc3ccccc3c(=O)c2C1c1cccc(Br)c1 (centres undefined)	3%	25	0.93µM*	-3	?
COc1ccc(NC(=O)Cc2ccccc2F)cn1	-3%	37	?	13	30%
O=C(COc1ccccc1Br)NC1CC1	1%	67	32%	15*	34%
CCCS(=O)(=O)c1nc(S(=O)(=O)c2ccc(C)cc2)c(N2CCC3(CC2)OCCO3)s1	-1%	6	?	-3	-16%
COCC(=O)Nc1nc2ccc(S(C)(=O)=O)cc2s1	-7%	108*	49%	40*	0%
SMILES	LmPK inh	Shiga toxin inh	Pf growth 96h	Cycloheximide cs	Pf growth 48h
Brc1cc2c(cc1/C=N/Nc1nc(N3CCOCC3)nc(N3CCOCC3)n1)OCO2	0%	-10	-6%	-5	?
O=C(COC(=O)c1cccs1)c1ccccc1	14µM*	78*	35%	42*	67%
OC[C@@H](O)[C@H](O)C(/C=N/Nc1ccccc1)=N\Nc1ccccc1	3%	18	-17%	28*	-7%
COc1ccccc1OCCSc1nc2ccc([N+](=O)[O-])cc2s1	0%	-11	?	10*	6%
O=C1OCCN1c1c(-c2ccccc2)c(-c2cccs2)nc2c(-c3ccccc3)cccc12	-6%	-5	?	2	?
CC(=O)c1sc(NCCOc2ccc(C)cc2)nc1C	1%	60*	1%	28*	38%
Cc1ccc(S(=O)(=O)NCCC(=O)Nc2ccc(Cl)c(Cl)c2)cc1	4%	-12	50%	-1	27%
O=C(N[C@@H](Cc1ccccc1)c1nc2ccccc2[nH]1)c1cc([N+](=O)[O-])ccc1Cl	-2%	10	?	-1	15µM*
CCN(CC)c1ccc2c(c1)CCCN2	-23%	-2	10µM*	1	10µM*
Cc1cc(C(=O)Nc2ccc3c(c2)OCO3)no1	-6%	10	24%	8	?
CCN1C(=O)[C@H]2[C@@H](c3ccc(-c4ccc(Cl)c(Cl)c4)c(OC)c3)N[C@@](C)(C(=O)OC)[C@H]2C1=O	nt	nt	0.93µM*	nt	2.1µM*
COc1ccc(N(C)S(=O)(=O)c2cccc(C(=O)Nc3nc4ccccc4[nH]3)c2)cc1	3%	48	?	12	?
Cc1ccc2c(c1)N(C(=O)c1ccco1)C(C)(C)c1ssc(=S)c1-2	-4%	-13	5.2µM*	-3	nt
COCCn1nnnc1C(c1cccs1)N1CCN2CCCC2C1 (centres undefined)	-11%	54*	63%	14*	-1%
CCOc1ccc2ccccc2c1/C=N/NC(=O)c1cc(C)[nH]n1	-3%	-5	12%	-3	-6%
CCOc1ccc2nc(NC(=O)Cn3cnc4c3c(=O)n(C)c(=O)n4C)sc2c1	1%	22	nt	14	14%
CCSc1cc(C)nc2c(-c3ccccc3)cnn12	-1%	69*	121%	52*	406%
COc1ccc(OC)c(-n2c(CNC3CCN(Cc4ccccc4)CC3)nc3ccccc3c2=O)c1	-2%	-15	12µM*	-5	nt
COc1ccc(C(=O)C[n+]2ccc3c(c2)nnn3-c2ccccc2)cc1	-1%	-6	272%	3	?
CSc1nc2c(c(=O)[nH]c(=O)n2C)n1CCCc1ccccc1	-6%	-5	16%	-3	4%
CC(C)c1ccc(/C=C/C(=O)N2CCOCC2)cc1	-5%	28*	-26%	43*	72%
CCOc1ccccc1OCC(=O)Nc1cccc(S(=O)(=O)N2CCCCCC2)c1	nt	nt	13µM*	nt	?
CN(C(=O)c1ccco1)c1nc(-c2ccc(F)cc2)cs1	0%	58*	?	45*	159%
COc1cc(OC)cc(-c2c(-c3cccs3)c3cc(-c4cccc5[nH]ccc45)ccc3n2C)c1	nt	nt	?	nt	2.3µM*
COc1cc(C(=S)N2CCOCC2)ccc1OS(=O)(=O)c1ccc(Cl)cc1	-2%	21	10%	-3	-4%
